Data published in the supplement of paper PMC11402862.

Columns and labels:
Test in all cases: luciferase reporter transactivation, fold of solvent control; higher = stronger receptor activation
Conditions in all cases: HEK293T, exposure time: 24 h
CAR LBD (GAL4 fusion) = test system: CAR LBD (GAL4 fusion)
Summary of the method: (§1)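 Transactivation values are firefly/Renilla luciferase ratios expressed as fold of solvent control and averaged over biological replicates. HEK293T cells (2 × 10^4 cells/well, 96-well plates) grown in DMEM with 10% FBS at 37 °C and 5% CO2 were transfected transiently with TransIT-LT1. Each well carried a GAL4 fusion of a single human nuclear receptor ligand-binding domain, a GAL4-(UAS)5-TK firefly luciferase reporter and a Renilla luciferase plasmid. Exposure to compound lasted 24 h, at 1 to 500 µM in DMEM with 0.5% DMSO.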

[1] = test system: LXRalpha LBD (GAL4 fusion)
Summary of the method: as §1

[2] = test system: PPARdelta LBD (GAL4 fusion)
Summary of the method: as §1

PXR LBD (GAL4 fusion) = PXR LBD (GAL4 fusion) (UniProt O75469)
Summary of the method: as §1

RARalpha (GAL4 fusion) = test system: RARalpha (GAL4 fusion)
Summary of the method: as §1

Chain of PXR LBD (GAL4 fusion) (O75469 whole entry, looked up, the tested form may be a part): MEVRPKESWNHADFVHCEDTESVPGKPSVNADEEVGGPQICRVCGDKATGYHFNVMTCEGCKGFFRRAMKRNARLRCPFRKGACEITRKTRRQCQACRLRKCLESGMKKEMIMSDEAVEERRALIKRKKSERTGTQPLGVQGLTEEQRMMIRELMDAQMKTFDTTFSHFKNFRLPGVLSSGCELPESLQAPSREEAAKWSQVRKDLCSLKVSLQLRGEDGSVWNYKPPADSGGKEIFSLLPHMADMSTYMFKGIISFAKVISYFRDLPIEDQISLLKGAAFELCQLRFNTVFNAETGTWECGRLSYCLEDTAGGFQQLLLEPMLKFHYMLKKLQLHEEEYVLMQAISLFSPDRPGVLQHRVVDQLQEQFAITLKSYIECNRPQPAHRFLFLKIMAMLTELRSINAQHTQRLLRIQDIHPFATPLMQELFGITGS

## O=C(O)C(F)(F)C(F)(F)F [perfluoropropanoic acid]
CAR LBD (GAL4 fusion); concentration: 1 µM
  luciferase reporter transactivation: 0.94
CAR LBD (GAL4 fusion); concentration: 5 µM
  luciferase reporter transactivation: 0.855
CAR LBD (GAL4 fusion); concentration: 10 µM
  luciferase reporter transactivation: 0.923
CAR LBD (GAL4 fusion); concentration: 25 µM
  luciferase reporter transactivation: 0.983
CAR LBD (GAL4 fusion); concentration: 50 µM
  luciferase reporter transactivation: 1.12
CAR LBD (GAL4 fusion); concentration: 100 µM
  luciferase reporter transactivation: 1.11
CAR LBD (GAL4 fusion); concentration: 250 µM
  luciferase reporter transactivation: 1.15
CAR LBD (GAL4 fusion); concentration: 500 µM
  luciferase reporter transactivation: 1.31
[1]; concentration: 1 µM
  luciferase reporter transactivation: 0.9
[1]; concentration: 5 µM
  luciferase reporter transactivation: 0.907
[1]; concentration: 10 µM
  luciferase reporter transactivation: 0.949
[1]; concentration: 25 µM
  luciferase reporter transactivation: 0.933
[1]; concentration: 50 µM
  luciferase reporter transactivation: 1
[1]; concentration: 100 µM
  luciferase reporter transactivation: 0.953
[1]; concentration: 250 µM
  luciferase reporter transactivation: 0.94
[1]; concentration: 500 µM
  luciferase reporter transactivation: 0.97
[2]; concentration: 1 µM
  luciferase reporter transactivation: 0.959
[2]; concentration: 5 µM
  luciferase reporter transactivation: 1.14
[2]; concentration: 10 µM
  luciferase reporter transactivation: 1.27
[2]; concentration: 25 µM
  luciferase reporter transactivation: 1.2
[2]; concentration: 50 µM
  luciferase reporter transactivation: 1.26
[2]; concentration: 100 µM
  luciferase reporter transactivation: 1.21
[2]; concentration: 250 µM
  luciferase reporter transactivation: 1.22
[2]; concentration: 500 µM
  luciferase reporter transactivation: 1.31
PXR LBD (GAL4 fusion); concentration: 1 µM
  luciferase reporter transactivation: 0.362
PXR LBD (GAL4 fusion); concentration: 5 µM
  luciferase reporter transactivation: 0.532
PXR LBD (GAL4 fusion); concentration: 10 µM
  luciferase reporter transactivation: 0.495
PXR LBD (GAL4 fusion); concentration: 25 µM
  luciferase reporter transactivation: 0.632
PXR LBD (GAL4 fusion); concentration: 50 µM
  luciferase reporter transactivation: 0.626
PXR LBD (GAL4 fusion); concentration: 100 µM
  luciferase reporter transactivation: 0.695
PXR LBD (GAL4 fusion); concentration: 250 µM
  luciferase reporter transactivation: 0.601
PXR LBD (GAL4 fusion); concentration: 500 µM
  luciferase reporter transactivation: 0.727
RARalpha (GAL4 fusion); concentration: 1 µM
  luciferase reporter transactivation: 0.332
RARalpha (GAL4 fusion); concentration: 5 µM
  luciferase reporter transactivation: 0.321
RARalpha (GAL4 fusion); concentration: 10 µM
  luciferase reporter transactivation: 0.367
RARalpha (GAL4 fusion); concentration: 25 µM
  luciferase reporter transactivation: 0.387
RARalpha (GAL4 fusion); concentration: 50 µM
  luciferase reporter transactivation: 0.632
RARalpha (GAL4 fusion); concentration: 100 µM
  luciferase reporter transactivation: 0.652
RARalpha (GAL4 fusion); concentration: 250 µM
  luciferase reporter transactivation: 0.977
RARalpha (GAL4 fusion); concentration: 500 µM
  luciferase reporter transactivation: 0.946

## NS(=O)(=O)C(F)(F)C(F)(F)C(F)(F)C(F)(F)C(F)(F)C(F)(F)C(F)(F)C(F)(F)F [perfluorooctane sulfonamide]
CAR LBD (GAL4 fusion); concentration: 1 µM
  luciferase reporter transactivation: 1.08
CAR LBD (GAL4 fusion); concentration: 2.5 µM
  luciferase reporter transactivation: 1.29
CAR LBD (GAL4 fusion); concentration: 5 µM
  luciferase reporter transactivation: 1.18
CAR LBD (GAL4 fusion); concentration: 10 µM
  luciferase reporter transactivation: 1.06
CAR LBD (GAL4 fusion); concentration: 100 µM
  luciferase reporter transactivation: 0.995
[1]; concentration: 1 µM
  luciferase reporter transactivation: 1.05
[1]; concentration: 2.5 µM
  luciferase reporter transactivation: 0.997
[1]; concentration: 5 µM
  luciferase reporter transactivation: 1.08
[1]; concentration: 10 µM
  luciferase reporter transactivation: 1.03
[1]; concentration: 100 µM
  luciferase reporter transactivation: 1.09
[2]; concentration: 1 µM
  luciferase reporter transactivation: 1.15
[2]; concentration: 2.5 µM
  luciferase reporter transactivation: 1.03
[2]; concentration: 5 µM
  luciferase reporter transactivation: 0.974
[2]; concentration: 10 µM
  luciferase reporter transactivation: 0.826
[2]; concentration: 100 µM
  luciferase reporter transactivation: 0.935
PXR LBD (GAL4 fusion); concentration: 1 µM
  luciferase reporter transactivation: 0.779
PXR LBD (GAL4 fusion); concentration: 2.5 µM
  luciferase reporter transactivation: 0.819
PXR LBD (GAL4 fusion); concentration: 5 µM
  luciferase reporter transactivation: 0.699
PXR LBD (GAL4 fusion); concentration: 10 µM
  luciferase reporter transactivation: 0.703
PXR LBD (GAL4 fusion); concentration: 100 µM
  luciferase reporter transactivation: 0.74
RARalpha (GAL4 fusion); concentration: 1 µM
  luciferase reporter transactivation: 1.02
RARalpha (GAL4 fusion); concentration: 2.5 µM
  luciferase reporter transactivation: 0.969
RARalpha (GAL4 fusion); concentration: 5 µM
  luciferase reporter transactivation: 1.32
RARalpha (GAL4 fusion); concentration: 10 µM
  luciferase reporter transactivation: 1.47
RARalpha (GAL4 fusion); concentration: 100 µM
  luciferase reporter transactivation: 1.71
